Source: PubChem (National Center for Advancing Translational Sciences (NCATS))
The list is not random: actives were taken first. Their share in the collection is about 7.4%.
Rab9 prom act = activates the Rab9 promoter. Huh7 Rab9 promoter-luciferase reporter, luminescence, 24 h. Potency, µM (series often up to 9.22 µM), for the others: at the highest dose activation, negative = inhibition, hits mostly activators. 320,000 compounds, 2.8% hits. AID 485297; also: % of control where 0% means no effect; nearly all actives have a fitted effect of over 60% in size
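Measured in stably transfected Huh7 cells bearing a Rab9 promoter–luciferase construct: 24 h compound treatment at 37 °C, followed by luminescence detection.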
SMN2 splice up = enhancers of SMN2 splice variant expression | 210,000 compounds, 2.8% hits | AID 1458 | HEK293 SMN2-luciferase splicing reporter, luminescence, 30-36 h | Potency, µM (series often up to 46.1 µM), for the others: top-dose activity change, positive = activation, hits mostly activators; also: % of control where 0% means no effect; nearly all actives have a fitted effect of over 55% in size
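qHTS luciferase splicing reporter: luminescence rises when SMN2 exon 7 is included in transfected HEK293 cells. Compound exposure lasted 30-36 h at 37C, with 4.5 mM final sodium butyrate as control, followed by a ONE-Glo read.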
NPC1 promoter act = activators of NPC1 promoter; Huh7 NPC1 promoter luciferase reporter, 24 h; Potency, µM (series often up to 9.22 µM), for inactives: at the top dose activation, most hits filed as activators; 320,000 compounds, 2.4% hits; AID 485313; also: % of control where 0% means no effect; nearly all actives have a fitted effect of over 60% in size
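Readout is luciferase luminescence, reflecting NPC1 promoter activation in stably transfected Huh7 cells after 24 h compound exposure at 37 °C in reduced-serum medium with 10% FBS.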
ELG1 genotoxic = inducers of genotoxicity in HEK293T ELG1-luciferase cells; HEK293T ELG1-luciferase reporter, luminescence, 16 h; Potency, µM (titrated, usually from 46 µM), inactives show top-dose activity change, positive = activation, hits mostly activators; 330,000 compounds, 1.3% hits; AID 504466; also: % of control where 0% means no effect; nearly all actives have a fitted effect of over 60% in size
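HEK293T cells expressing luciferase-tagged ELG1 were exposed to compound or DMSO vehicle for 16 hr at 37 °C and 5% CO2. Luciferase activity was then measured with ONE-Glo after 30 min at room temperature.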
p53 reactivation = mutant p53 re-activation in reporter cells; H1299 p53-A138V BP100-luciferase reporter, luminescence, 24 h; 320,000 compounds, 0.063% hits; AID 504706; Potency, µM (highest dose often 92.2 µM), for inactives: at the highest dose activity change, positive = activation, most hits filed as activators; also: % of control where 0% means no effect; nearly all actives have a fitted effect of over 45% in size
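H1299 (p53-null), stable ts p53-A138V + BP100-Luc; 1000 cells/well, Opti-MEM/10% FBS; cpd 4 pt, 1:5; 24 h, 37 deg C, 5% CO2; detection reagent 10 min RT; luminescence.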
FLuc counter = firefly luciferase modulation, counter-screen for miR-21 project. Potency, µM (top dose mostly 57.5 µM), without a hit: top-dose activity change, negative = inhibition, most hits filed as inhibitors. 360,000 compounds, 6.9% hits. purified FLuc, Km substrates, luminescence inhibition. AID 588342;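 also: plate controls were vehicle for no effect and reference inhibitor for full effect; nearly all actives have a fitted effect of over 55% in size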
Target sequence (P08659 whole entry, looked up): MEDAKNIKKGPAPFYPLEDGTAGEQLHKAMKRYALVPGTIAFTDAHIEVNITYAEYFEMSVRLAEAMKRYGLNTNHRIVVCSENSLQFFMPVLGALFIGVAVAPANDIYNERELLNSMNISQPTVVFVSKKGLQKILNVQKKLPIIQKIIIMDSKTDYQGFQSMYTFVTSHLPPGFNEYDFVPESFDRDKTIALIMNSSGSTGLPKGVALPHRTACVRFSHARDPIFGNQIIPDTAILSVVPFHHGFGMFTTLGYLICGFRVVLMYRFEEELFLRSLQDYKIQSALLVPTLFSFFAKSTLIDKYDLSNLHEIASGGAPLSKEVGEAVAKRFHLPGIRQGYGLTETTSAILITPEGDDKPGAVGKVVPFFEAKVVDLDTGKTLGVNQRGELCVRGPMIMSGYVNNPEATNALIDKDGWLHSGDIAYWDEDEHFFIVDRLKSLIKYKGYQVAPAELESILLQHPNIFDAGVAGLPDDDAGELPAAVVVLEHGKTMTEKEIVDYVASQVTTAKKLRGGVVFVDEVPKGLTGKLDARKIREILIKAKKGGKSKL
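Biochemical qHTS of compounds, final roughly 60 µM downward over six points, against 10 nM purified firefly luciferase using Km concentrations of substrates (10 uM D-luciferin, 10 uM ATP) in Tris acetate pH 7.5 buffer; luminescence output.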
* = called active by the depositor; ? = inconclusive; / = no result shown; [ ] = dose if it differs, or a comment. Calls follow the shape of the dose curve; as a rule, active = well fitted curve in the direction sought with a large enough effect; inconclusive = small, poorly fitted or top-dose-only effect, or another doubt; inactive = no such curve, though single readings can be large; an effect the other way counts as inactive or inconclusive. Potency is read from the fitted curve at half-maximal effect.

SMILES	Rab9 prom act	SMN2 splice up	NPC1 promoter act	ELG1 genotoxic	p53 reactivation	FLuc counter
COc1ccc(-c2cc([C@H](O)C3CCCCN3)c3ccccc3n2)cc1 (some centres undefined)	/	-3.8%[9.22 µM]	/	/	/	/
COCCn1c(C)cc(C(=O)CN2C(=O)NC3(CCCCCC3)C2=O)c1C	2µM*	/	2.51µM*	?	?	10.7µM*
CCCN1CCC(=O)N([C@H](CSc2ccc(C)cc2)CC(C)C)CC1	?	/	3.98µM*	?	?	10.7µM*
Cc1ccccc1OCC(=O)Nc1nnc(S(=O)(=O)N(C)c2ccccc2)s1	/	/	/	/	/	0.953µM*
Nc1ccc(-c2cc3ccccc3oc2=O)cc1	-11.3%	/	-20.2%	4.3%	/	21.3µM*
O=C(CCN1C(=O)/C(=C/c2ccco2)SC1=S)Nc1ccc(C(=O)O)c(O)c1	-3.1%	/	-1.2%	-3.5%	6.4%	7.57µM*
Cc1cc(N(CCO)Cc2ccccc2)n2nc(-c3ccc(C(C)(C)C)cc3)nc2n1	/	7.5%	/	/	/	?
Cc1ccc(N2CC(c3nnc(Cc4ccc(F)cc4Cl)o3)CC2=O)cc1 (centres undefined)	/	19.7%	/	/	/	-1.0%
O=C1c2ccccc2C(=O)N1CCc1c[nH]c2ccccc12	3.55µM*	/	?	?	19.1%	6.75µM*
CC(OC(=O)c1ccc(NC(=O)CC#N)cc1)C(=O)Nc1nc(-c2ccccc2)cs1 (centres undefined)	15.9%	/	11.0%	23.1µM*	8.3%	2.1%
COc1ccc(NC(=O)N2CC[C@@]3(CCCN(C(=O)c4cccc(F)c4)C3)C2)cc1	/	-23.8%	/	/	/	/
CCN(CC(=O)Nc1ccc2c(c1)OCCO2)C(=O)c1cc(Cl)nc2ccccc12	-2.6%	/	-2.2%	0.3%	-1.6%	-2.6%
C=CCN1c2ccccc2[C@]23C[C@@H](C(=O)OC)N(S(=O)(=O)c4ccc(C#N)cc4)C2=NC(C(=O)OC)=C(C(=O)OC)[C@H]13	/	-1.0%[9.22 µM]	/	/	/	/
O=C(Nc1cnccn1)Nc1ccc(Cl)cc1Cl	?	/	22.0%	5.7%	9.2%	-5.9%
CCc1nnc(NC(=O)c2ccc(COc3ccc(C)cc3)o2)s1	13.9%	?	9.3%	0.0%	2.7%	-9.3%
OB(O)c1ccc(B(O)O)cc1	/	5.5%	/	/	/	/
Cc1[nH]c2c(C)cccc2c(=O)c1CN1CCCCCC1	-0.2%	/	0.1%	-0.7%	-2.6%	-0.1%
Cc1ccc(/C=N/Nc2ccc(Cl)c(C(=O)O)c2)s1	0.316µM*	0.891µM*	0.316µM*	?	?	4.78µM*
CC(=O)c1cccc(N2C(=NC(=O)C3CCCCC3)SC3CS(=O)(=O)CC32)c1 (centres undefined)	0.0%	/	-0.9%	4.8%	-5.4%	1.4%
CC(=O)NC1=NC(=O)/C(=C/c2cc(C)n(-c3ccc(NC(C)=O)cc3)c2C)S1	?	11.5%	?	-3.9%	24.5%	5.36µM*
CCc1ccc(S(=O)(=O)c2nnn(-c3ccc(F)cc3)c2N)cc1	/	-37.0%	/	/	/	2.0%
O=c1ccc(-c2ccc(S(=O)(=O)Nc3ccccc3Cl)o2)n[nH]1	-3.9%	/	1.6%	2.9%	6.7%	-1.5%
O=C(COC(=O)c1ccc(O)cc1O)Nc1ccc2ccccc2c1	3.7%	/	1.4%	11.6%	6.9%	-14.5%
Fc1cc(Br)ccc1COc1ccc(-c2nnco2)cc1	2.51µM*	/	2.51µM*	?	?	?
COc1ccc(NC(=O)CC2C(=O)N(c3cccc(OC)c3)C(=O)N2Cc2ccc3c(c2)OCO3)cc1 (centres undefined)	/	-9.0%	/	/	/	-0.2%
SMILES	Rab9 prom act	SMN2 splice up	NPC1 promoter act	ELG1 genotoxic	p53 reactivation	FLuc counter
Cc1cccc(N2CCN(C(=O)c3ccncc3)CC2C)c1 (centres undefined)	4.0%	46.0%	-4.2%	-5.1%	14.3%	-1.1%[2.3 µM]
COC(=O)c1sc(Nc2ccccc2)nc1C	?	23.6%	?	?	24.2%	19µM*
O=C(NC1CCCCC1)c1ccc(-c2cccc([N+](=O)[O-])c2)o1	0.398µM*	/	0.316µM*	2.06µM*	?	2.69µM*
O=C(c1ccncc1)N1CCC[C@@]2(CCN(c3ccncc3)C2)C1	/	-2.5%	/	/	/	/
COCCCn1c(=N)c(C(=O)NCc2cccnc2)cc2c(=O)n3cccc(C)c3nc21	/	-3.0%	/	/	/	-10.0%
COc1cccc(/C=N/Nc2ncccc2[N+](=O)[O-])c1OC	-4.7%	/	?	0.291µM*	-10.6%	0.301µM*
CC(C)NC(=O)CCSc1nc(-c2ccc3c(c2)OCO3)cc(C(F)(F)F)n1	/	8.3%	/	/	/	0.3%
Cn1cc(Br)c(C(=O)NNC(=O)c2ccc(Cl)cc2)n1	29.3%	?	22.0%	?	19.3%	19µM*
O=C(Nc1ccc2c(c1)OCCO2)c1ccccn1	0.316µM*	1.26µM*	0.794µM*	1.03µM*	-7.0%	0.849µM*
COc1ccc2c(c1)C(=O)[C@@H](OC(=O)NCCc1ccc(OC)c(OC)c1)[C@H](c1ccc(OC)c(Br)c1)O2	/	-1.0%	/	/	/	/
COc1cnc(-c2ccccn2)nc1Sc1ccc(C)cc1	0.1%	-104.1%	-27.2%	-14.5%	-0.6%	-6.8%
Cc1c(NC(=O)c2ccc(Cl)nc2)cccc1-c1nc2cccnc2s1	-3.5%	/	3.0%	-9.6%	-1.2%	13.5µM*
N#C/C(=C\c1ccc(-c2cc(Cl)ccc2Cl)o1)C(=O)Nc1ccccc1C(=O)O	/	-1.1%	/	/	/	4.26µM*
O=C(CSc1nccn1-c1ncc(C(F)(F)F)cc1Cl)c1ccc(Br)cc1	1.58µM*	-34.4%	3.55µM*	?	?	-18.2%
CCN(C(=O)CSc1nc(N)cc(N)n1)C1CCS(=O)(=O)C1 (centres undefined)	-1.1%	/	-0.5%	11.4%	17.9%	4.4%
Cc1cc(C(=O)N/N=C/c2ccc3c(c2)OCO3)c(C)o1	3.16µM*	/	?	?	9.6%	6.01µM*
C/C(=N\OCC(=O)OCC(=O)NC(=O)c1ccc(OC(F)F)cc1)c1ccc2c(c1)OCO2	-4.9%	/	-0.9%	-1.9%	-0.1%	9.0%
COc1ccccc1C(=O)Nc1cc2ccccc2oc1=O	3.98µM*	?	5.62µM*	2.82µM*	14.2%	?
O=C1c2ccccc2CC1Sc1nnc(-c2ccccn2)o1 (centres undefined)	25.4%	17.3%	17.1%	8.4%	12.8%	12µM*
O=C(c1ccc(Br)o1)N1CCc2ccccc21	2.51µM*	/	2.24µM*	?	11.1%	4.78µM*
CCOc1ccc(C(=O)Nc2cccc(-c3nc4ccccc4[nH]3)c2C)cc1[N+](=O)[O-]	1.6%	-9.8%	-3.1%	-1.5%	1.7%	9.53µM*
CCC(=O)c1cn(CC(=O)Nc2ccc(C)cc2)c2ccccc12	-5.4%	/	0.2%	6.1%	/	1.1%
Cc1nn2c(-c3cccc(NC(=O)c4ccccc4)c3)nnc2c2ccccc12	/	9.8%	/	/	/	2.0%
Cc1nc(SCC(=O)Nc2ccc(Cl)cc2C(F)(F)F)[nH]c(=O)c1Cc1ccccc1	/	-1.6%	/	/	/	?
Cc1nc2sc(-c3ccccc3)nn2c(=O)c1Br	2.24µM*	5.62µM*	3.16µM*	?	?	8.49µM*
